# High-throughput results as filed in PubChem BioAssay.
# ATXN2 expr inh: reduces ATXN2 reporter expression in HEK-293 cells. HEK-293 ATXN2-luciferase reporter, luminescence, 24 h. Potency, µM (highest dose often 57 µM), for the others: at the highest dose activity change, negative = inhibition, actives largely listed as inhibitors. actives 0.72% (n = 360,000). AID 1745845; also: % is scaled to controls: 0 for no effect and ±100 for the full control effect; nearly all actives have a fitted effect of over 55% in size
#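 qHTS (up to 57 uM final) was run with 24 h compound exposure of reporter cells at 37 °C. Each well was multiplexed: SteadyGlo luminescence measured ATXN2-luciferase expression after a fluorogenic Gly-Phe-AFC viability readout (25 uM final).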
# HepG2 viability: kills HepG2 cells in TGF-b inhibitor counter-screen; HepG2 CAGA-GFP viability, ATP luminescence, 18 h; Potency, µM (series often up to 46.1 µM), inactives show top-dose activity change, negative = cytotoxicity, usual class: cytotoxic; actives 0.76% (n = 410,000)
#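 HepG2 CAGA-GFP cells (1000/well, DMEM with 1% FBS) received compound, then TGF-beta at 500 pg/mL final, and were incubated 18 hours at 37 degrees C. Viability was read by CellTiter-Glo luminescence. Media-only wells were set as complete cell-killing and DMSO as no toxicity.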
# TGFb inhibitor: inhibitors of TGF-b signaling. HepG2 CAGA-GFP TGF-b/SMAD3 reporter, GFP fluorescence, 18 h; TGF-beta stimulated, 500 pg/mL final. Potency, µM (series often up to 46.1 µM), inactives show at the highest dose activity, negative = inhibition, hits mostly inhibitors. actives 1.2% (n = 410,000). AID 588855; also: % is scaled to controls: 0 for no effect and ±100 for the full control effect; nearly all actives have a fitted effect of over 65% in size
#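 GFP signal (ex488/em500-530) from TGF-beta-stimulated HEPG2 CAGA-GFP cells, 500 pg/mL final, 18 h at 37 degrees C in DMEM plus 1% FBS, normalized to unstimulated and DMSO-stimulated controls.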
# ATXN viability: cell viability loss in ATXN counter-screen | S2 cells (HEK-293 line with an ATXN2-luciferase reporter) viability, CellTiter-Fluor protease fluorescence, 24 h | Potency, µM (doses to about 56.7 µM), actives largely listed as cytotoxic | actives 0.49% (n = 400,000) | AID 651635; also: nearly all actives have a fitted effect of over 40% in size
# DT40 TDP1 CPT: DT40-hTDP1 cell growth loss with CPT; chicken DT40 Tdp1-/-;hTDP1 cells + 20 nM CPT, ATP luminescence, 48 h; Potency, µM (doses to about 46.2 µM), without a hit: at the highest dose activity change, negative = growth inhibition, actives largely listed as inhibitors; actives 12% (n = 420,000); AID 686979; also: % is scaled to controls: 0 for no effect and ±100 for the full control effect; nearly all actives have a fitted effect of over 55% in size
#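 Chicken DT40 Tdp1-/- cells complemented with human TDP1, 400 cells/well, exposed to compounds plus 20 nM camptothecin for at least 48 h at 37 C; viability read as ATP content by CellTiter-Glo luminescence.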
# DT40 TDP1 no CPT: qHTS for Inhibitors of human tyrosyl-DNA phosphodiesterase 1 (TDP1): qHTS in cells in absence of CPT | DT40 Tdp1-/- hTDP1 cells, no CPT, ATP luminescence, 48 h | actives 15% (n = 420,000) | AID 686978, 2013 | Potency, µM (series often up to 46.2 µM), without a hit: at the highest dose activity change, negative = growth inhibition, actives largely listed as inhibitors; also: % is scaled to controls: 0 for no effect and ±100 for the full control effect; nearly all actives have a fitted effect of over 55% in size
#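 Cells were dispensed at 400 per well, compounds added by pin tool, plates incubated ≥48 hr at 37 °C, then CellTiter-Glo added for 30 min at room temperature before luminescence reading. Line: DT40 Tdp1-/- complemented with hTDP1; camptothecin omitted.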
# * = called active by the depositor; i = inactive; u = inconclusive; x = no result shown. In the library only some 17% were active in any assay of this set; here they are far more common. Calls follow the shape of the dose curve; as a rule, active = well fitted curve in the direction sought with a large enough effect; inconclusive = small, poorly fitted or top-dose-only effect, or another doubt; inactive = no such curve, though single readings can be large; an effect the other way counts as inactive or inconclusive. Potency is read from the fitted curve at half-maximal effect.
SMILES,ATXN2 expr inh,HepG2 viability,TGFb inhibitor,ATXN viability,DT40 TDP1 CPT,DT40 TDP1 no CPT
Cc1ccc(/C=C/C(=O)N2CCCN(C(=O)/C=C/c3ccc(C)cc3)CC2)cc1,-5%,0%,-18%,i,u,15µM*
C=CCN1C(c2cccc(C(F)(F)F)c2)=CS/C1=C(/C#N)c1nnc(N2CCOCC2)n1-c1ccccc1,0%,-27%,u,i,12µM*,12µM*
CO/N=C(/C(=O)NC1C(=O)N2C(C(=O)O)=C(CSc3nc(=O)c(O)nn3C)CSC12)c1csc(N)n1 (stereo unspecified),x,x,x,x,8%,u
COc1ccc(C(=O)NNC(=O)CN2CCC(n3nnc4cc(F)ccc43)CC2)cc1,-10%,7%,3%,u,-21%,-29%
O=C(c1cnc(N2CCN(c3ncccn3)CC2)c2ccccc12)N1CCN(c2ccccn2)CC1,-15%,-9%,-11%,i,u,u
CCn1cc(C(=O)O)c(=O)c2cnc(N3CCN(C(=S)NC(=O)c4ccccc4Cl)CC3)nc21,x,7%,-7%,i,1%,-12%
CN1CCN(c2ccc([N+](=O)[O-])cc2NC(=O)c2cccs2)CC1,9%,27%,-2%,i,u,23µM*
Cc1ccc(-c2sc(C(=O)Nc3ccc(Br)cc3)cc2CC(=O)O)cc1,x,-37%,u,x,2%,-1%
COc1ccc2c(c1)OCC(Cc1ccc(OC)c(OC(C)=O)c1)C2=O (stereo unspecified),x,x,x,x,0.65µM*,0.65µM*
Cc1cccc(N2CCN(S(=O)(=O)c3ccc4c(c3)NC(=O)C(C)S4)CC2)c1C (stereo unspecified),-24%,0%,16µM*,i,21µM*,u
COC(=O)c1c(NC(=O)c2ccc(C(=O)c3ccccc3)cc2)sc2c1CC(C)(C)NC2(C)C,x,-19%,3%,i,-14%,u
CCOC(=O)C1(C)C=C(Nc2ccc(NC(C)=O)cc2)C(=O)N1c1ccc(NC(C)=O)cc1 (stereo unspecified),7%,10%,-6%,x,6%,-2%
CC[C@@]1(C(=O)OC)N[C@H](CN(C)C(=O)Nc2ccc(C)cc2)[C@@H]2C(=O)N(Cc3ccccc3)C(=O)[C@@H]21,6%,-12%,-59%,i,29µM*,u
Cc1noc(C)c1CSCC(=O)OCC(=O)Nc1ccc(OC(F)(F)F)cc1,x,-2%,7%,i,-17%,-10%
COc1cc(/C=C/c2ccc3cccc(OC)c3n2)c(O)c([N+](=O)[O-])c1,-27%,-30%,u,u,-24%,-15%
Cc1ccc(N=Nc2c(O)n(CN3CCOCC3)c3ccccc23)cc1,95%,-6%,50%,i,-9%,u
CC(NC(=O)C1CCC(CNc2c(N3CCCCC3)c(=O)c2=O)CC1)c1ccccc1 (stereo unspecified),-4%,9%,-12%,i,19%,-12%
Nc1c(C(=O)Nc2ccccc2)sc2nc(-c3ccco3)ccc12,-3%,-15%,4%,x,23µM*,18µM*
CCCOc1ccc(-c2cc(C(F)(F)F)c(C#N)c(SCCC(=O)O)n2)cc1,8%,-37%,12%,i,u,u
CC(=O)Nc1cccc(C(=O)Nc2cc(C(F)(F)F)ccc2-n2cncn2)c1,x,-11%,-12%,i,u,u
Cc1ccc(NC(=O)N(O)C2CCCCC2C#N)cc1 (stereo unspecified),66%,4%,5%,i,6%,-1%
Cc1cc(C(=S)N2CCOCC2)c(C)n1-c1ccc(Cl)cc1,-17%,0%,-22%,u,21µM*,21µM*
Cc1ccc(C2CC2c2n[nH]c(=S)n2-c2cccc(Cl)c2)cc1 (stereo unspecified),-6%,1%,u,i,u,23µM*
CC1CCN(S(=O)(=O)c2ccc(C(=O)Nc3nnc(C4CC4)o3)cc2)CC1,u,-30%,-16%,i,18µM*,u
CC(=O)c1ccc(Oc2ncnc(N)c2[N+](=O)[O-])cc1,-20%,0%,26%,i,23µM*,u
SMILES,ATXN2 expr inh,HepG2 viability,TGFb inhibitor,ATXN viability,DT40 TDP1 CPT,DT40 TDP1 no CPT
N#Cc1ccc(CN2C(=O)c3ccccc3Sc3ccc(C(=O)OCc4ccco4)cc32)cc1,6%,0%,2%,i,x,x
Cc1ccc(CNC(=O)C(=O)NCC(c2cccs2)S(=O)(=O)c2cccs2)cc1 (stereo unspecified),1%,-24%,4%,i,u,-11%
COc1cc(C(=S)N2CCCCC2)ccc1OCC(=O)Nc1ccccc1Cl,-32%,-16%,-10%,i,u,23µM*
CC(C)CCNc1ncnc2c1nnn2Cc1ccccc1Cl,-19%,-5%,-9%,u,-15%,-12%
Cc1ccc(CNC(=O)CCCN2C(=O)CCn3nc(-c4cccn4C)cc32)cc1,10%,-1%,-29%,i,-19%,u
COCCN(C(=O)CCC(=O)Nc1cc(C)on1)C(C(=O)NC1CCCC1)c1ccc(C)cc1 (stereo unspecified),-14%,-7%,-6%,i,u,0.33µM*
CC(NC(=O)/C(C#N)=C/c1ccc(OCC(=O)O)cc1)c1ccccc1 (stereo unspecified),x,18%,23%,x,1%,-7%
Cc1cccc(COCC(Cc2ccccc2)N2CCN(C(=O)c3ccc(Cl)c(Cl)c3)CCC2=O)c1 (stereo unspecified),u,-13%,u,u,21µM*,u
COC(=O)c1ccc(Cn2c(C)c(C(=O)Nc3cccc(Oc4ccccc4)c3)sc2=O)o1,-14%,-20%,u,i,u,u
Cc1ccc(NC(=O)c2cnc(N3CCN(c4ccccn4)CC3)c3ccccc23)c(Br)c1,u,-6%,-16%,i,15µM*,13µM*
CCN1C(=NCCc2ccc(Br)cc2)N[C@@H](c2ccccc2)[C@H](C(=O)OC)[C@H]1C,u,-48%,-33%,u,23µM*,18µM*
COc1ccc2cc(C3NC(=O)c4ccccc4N3)c(Cl)nc2c1 (stereo unspecified),-28%,-26%,-12%,i,-18%,u
O=C(NCC(=O)N(c1ccc2c(c1)OCCO2)C(C(=O)NC1CCCC1)c1ccco1)c1ccco1 (stereo unspecified),2%,-14%,-2%,i,-26%,-23%
COc1cccc(Cn2c(NCc3ccco3)nc3c2c(=O)n(C)c(=O)n3C)c1,-39%,-35%,0%,i,1.8µM*,1.5µM*
COc1ccccc1-c1cc(NCc2cnc(C)cn2)ncn1,x,x,x,x,14%,6%
C[C@@H]1CCCCO[C@H](CN(C)S(=O)(=O)c2ccc(F)cc2)[C@@H](C)CN([C@H](C)CO)C(=O)c2cc(NC(=O)Nc3ccc(C(F)(F)F)cc3)ccc2O1,11%,-31%,2%,i,9.2µM*,8.2µM*
